Source: PubChem (several laboratories)
HUVEC tox IL1B = toxic to HUVEC cells under IL-1B stimulation; HUVEC cell count loss, Hoechst imaging, IL-1B stimulated; cell count reduction, % at 2 µM; actives 0.41% (n = 94,000); AID 845;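 active means cell count reduction more than 3 SD above the screen-wide mean, cut at about 70% in these data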
IL1B NFkB pot = enhances IL-1B driven NFkB nuclear translocation. AID 819. actives 0.3% (n = 94,000). HUVEC IL-1B NFkB p65 nuclear translocation imaging. activation, % at 2 µM;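 active means activation above 40%, about the mean plus 3 SD, also judged a hit on visual image review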;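 further: percent activation is computed from the nuclear over cytoplasmic p65 intensity ratio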
Candida biofilm = kills Candida albicans biofilms; C. albicans biofilm + clotrimazole, Alamar Blue; inhibition, % at 6 µM; actives 0.14% (n = 85,000);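 active means inhibition above 20%; inactive means inhibition below 20%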;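 further: preformed 24 hr biofilms exposed to compound for 48 hr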
NFkB transloc inh = blocks IL-1B driven NFkB nuclear translocation in HUVEC cells. HUVEC IL-1B NFkB p65 nuclear translocation imaging. actives 0.43% (n = 94,000). inhibition, % at 2 µM;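 active means inhibition above about 30% together with a positive call from visual inspection of the well image, limit read from the data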;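 further: nuclear over cytoplasmic p65 intensity ratio measured by imaging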
EphB4 ephrin blk = antagonists of human EphB4-ephrin-B2 interaction; P54760; EphB4 LBD / TNYL-RAW-Alexa532 peptide, fluorescence polarization; inhibition, % at 7 µM; actives 0.15% (n = 97,000); AID 720;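 active means inhibition above the screen-wide mean inhibition plus 3 SD, cut at about 15% in these data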
Target sequence (P54760 whole entry, looked up, the tested form may be a part): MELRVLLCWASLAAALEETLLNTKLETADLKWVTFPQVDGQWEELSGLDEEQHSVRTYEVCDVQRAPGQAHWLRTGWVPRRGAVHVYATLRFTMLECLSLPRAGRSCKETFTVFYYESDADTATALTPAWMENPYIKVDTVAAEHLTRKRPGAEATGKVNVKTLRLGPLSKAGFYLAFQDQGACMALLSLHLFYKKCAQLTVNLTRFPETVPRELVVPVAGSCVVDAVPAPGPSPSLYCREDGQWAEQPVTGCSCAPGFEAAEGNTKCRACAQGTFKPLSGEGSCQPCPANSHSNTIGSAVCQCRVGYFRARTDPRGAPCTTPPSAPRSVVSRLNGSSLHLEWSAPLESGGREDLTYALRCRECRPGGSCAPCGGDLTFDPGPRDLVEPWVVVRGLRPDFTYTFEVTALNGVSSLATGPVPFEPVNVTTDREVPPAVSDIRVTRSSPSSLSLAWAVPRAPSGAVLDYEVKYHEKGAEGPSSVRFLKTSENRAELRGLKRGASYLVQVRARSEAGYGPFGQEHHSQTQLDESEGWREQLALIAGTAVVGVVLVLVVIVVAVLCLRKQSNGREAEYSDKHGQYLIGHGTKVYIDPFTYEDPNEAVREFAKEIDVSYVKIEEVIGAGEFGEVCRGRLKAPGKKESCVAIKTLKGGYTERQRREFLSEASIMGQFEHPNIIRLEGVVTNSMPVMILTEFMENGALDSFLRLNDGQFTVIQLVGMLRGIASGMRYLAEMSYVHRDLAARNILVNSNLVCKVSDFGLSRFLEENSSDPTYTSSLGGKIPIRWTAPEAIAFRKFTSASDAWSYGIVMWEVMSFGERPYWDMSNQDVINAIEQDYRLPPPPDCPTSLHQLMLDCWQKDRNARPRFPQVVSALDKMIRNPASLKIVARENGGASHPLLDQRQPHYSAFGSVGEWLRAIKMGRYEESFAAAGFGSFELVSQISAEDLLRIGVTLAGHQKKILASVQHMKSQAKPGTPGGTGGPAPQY
Each line names hits and unclear results; the compound was inactive in the other large screens; [ ] = another dose, or the depositor's remark. Compounds with a hit are over-represented: about 1.1% of the library has one in this group of screens.

CCOC(=O)CSc1nnc(Cc2ccccc2)n1CC1CCCO1 (stereo not given)	IL1B NFkB pot 52
CN(C)CCNC(=O)Nc1ccc(Cl)c(Cl)c1	none (no result: Candida biofilm)
Nc1ccc(Sc2ccccc2CC(=O)O)cc1	none (no result: Candida biofilm)
Cc1ccc2nc(/C(C#N)=C\c3ccc(N4CCOCC4)o3)[nH]c2c1	none
O=C(Cn1cc(C(=O)C2CC2)c2ccccc21)NC1CCCC1	none
Cc1noc(C)c1CSc1nc2ccccc2c(=O)n1-c1ccc(Cl)cc1	HUVEC tox IL1B 88.7
N#CC1=C(N)Oc2n[nH]c(-c3ccccc3)c2C1c1cccc(OC(=O)N2CCOCC2)c1 (stereo not given)	none
O=C(NCc1cn2ccccc2n1)c1ccccc1	none (no result: HUVEC tox IL1B, IL1B NFkB pot, NFkB transloc inh, EphB4 ephrin blk)
Cc1ccc(CCNC(=O)Cn2cccc2)cc1	HUVEC tox IL1B 88, NFkB transloc inh 98
Cc1ccc(/C(O)=C2/C(=O)C(=O)OC2c2ccc(Cl)cc2)cc1 (stereo not given)	none
CC(=NCCN1CCN(C(=S)Nc2ccccc2)CC1)C1=C(O)CC(C)(C)CC1=O	none (no result: Candida biofilm)
CCOC(=O)C(C(=O)NCc1ccc(F)cc1)c1ncc(C(F)(F)F)cc1Cl (stereo not given)	HUVEC tox IL1B 85.8 (no result: Candida biofilm)
CN(c1ccc(C(=O)Nc2ccccc2C(=O)N2CCCC2)cc1)S(C)(=O)=O	HUVEC tox IL1B 81.9
Cc1cc(C)n2nc(SCc3cc(=O)n4c(C)cccc4n3)nc2n1	none (no result: HUVEC tox IL1B, IL1B NFkB pot, NFkB transloc inh, EphB4 ephrin blk)
COC(=O)c1c(-c2ccccc2)csc1NC(=O)CSc1ncnc2sc(C)c(C)c12	HUVEC tox IL1B 89 (no result: Candida biofilm)
CCSC1=NC2(CCCCC2)Nc2sc3c(c21)CCCC3	none
CC(=O)c1ccc(NC(=O)CSc2nc3nc(C)cc(C)n3n2)cc1	none (no result: Candida biofilm)
Cc1cc(NC(=O)CN2CCN(c3ccccc3F)CC2)nc2c1c(=O)oc1ccccc12	none (no result: HUVEC tox IL1B, IL1B NFkB pot, NFkB transloc inh, EphB4 ephrin blk)
O=c1oc2ccccc2n1Cc1ccccc1Cl	Candida biofilm 20.8 (no result: HUVEC tox IL1B, IL1B NFkB pot, NFkB transloc inh, EphB4 ephrin blk)
Cc1ccc(C(C(=O)NC(C)(C)C)N(Cc2ccco2)C(=O)CCC(=O)Nc2nccs2)cc1 (stereo not given)	none
CCc1nnc(NC(=O)CSc2nc3cccnc3n2Cc2ccccc2)s1	none
CCO/C(C)=N/n1c2nc3ccccc3nc2c2c(=O)n(Cc3ccccc3Cl)c(C)nc21	none
CCn1c(NCc2cccs2)nc2ccccc21	HUVEC tox IL1B 87.1
CCNC(=O)CN(Cc1ccccc1)S(=O)(=O)c1ccccc1	NFkB transloc inh 35.5
O=C(Nc1ccccc1C(=O)N1CCOCC1)c1ccncc1	EphB4 ephrin blk 15.5
C=CCSc1nc2ccccc2n1Cc1nnc(-c2cccs2)o1	none
Cc1cccc(S(=O)(=O)N(CC(=O)Nc2ccccc2C)Cc2ccco2)c1	Candida biofilm 39
Cc1ccc(-c2nc3cccnc3o2)cc1NC(=O)COc1ccc(Cl)cc1C	none
CC(C)Oc1nnnn1-c1ccccc1	none
O=c1c2ccccc2nc(-c2ccco2)n1Cc1ccccc1	none
COc1ccc(OC)c(C2C(C(=O)Nc3cccnc3)=C(C)NC3=C2C(=O)CCC3)c1 (stereo not given)	IL1B NFkB pot 42.1
CC(=O)CCc1c[nH]c2c(C(=O)O)cccc12	NFkB transloc inh 41.0
O=Nc1c(O)n(Cc2ccc(Cl)c(Cl)c2)c2ccccc12	none (no result: Candida biofilm)
Cc1nnc(NC(=O)CSc2ncnc3scc(-c4ccccc4)c23)s1	none (no result: Candida biofilm)
O=C1CCCc2c1[nH]c1ccccc21	EphB4 ephrin blk 16.5
Cc1cccc(N(C(=O)c2csnn2)C(C(=O)NC(C)(C)C)c2ccncc2)c1 (stereo not given)	none (no result: Candida biofilm)
CCOc1ccc(N2C(=O)CC(SC(=NC)Nc3ccc(F)cc3)C2=O)cc1 (stereo not given)	none
O=c1c2ccccc2nc(-c2ccoc2)n1CCc1ccccc1	EphB4 ephrin blk 16.0
Cc1c(/C(O)=C2/C(=O)C(=O)N(CCN3CCOCC3)C2c2cccnc2)cnn1-c1ccccc1 (stereo not given)	IL1B NFkB pot 59.6
Cc1cc(C)nc(SCC(=O)NC2=NC(=O)C(C)S2)n1 (stereo not given)	HUVEC tox IL1B 78.5
c1ccc(-n2nnnc2OCCOc2nnnn2-c2ccccc2)cc1	HUVEC tox IL1B 93.9 (no result: Candida biofilm)
CCOC(=O)C1CCCN(C(=O)C2CCN(S(=O)(=O)CC)CC2)C1 (stereo not given)	none
CCCc1[nH]nc2c1C(c1ccc(OC)c(Cn3nnc4ccccc43)c1)C(C#N)=C(N)O2 (stereo not given)	EphB4 ephrin blk 16.6
Cc1cc(=O)oc(C)c1C(=O)OCC(=O)c1ccc(Cl)cc1	EphB4 ephrin blk 15.7
COc1cc(C(=O)NCCN2CCCC2)cc(OC)c1OC	none
O=S(=O)(NCCSc1nnc(-c2ccco2)n1-c1ccccc1)c1ccccc1	IL1B NFkB pot 86.1
CCn1c(SCC(=O)Nc2sc3c(c2C#N)CCCC3)nnc1-c1ccncc1	EphB4 ephrin blk 17.3
O=C1OCC(c2ccccc2)=C1c1ccc(S(=O)(=O)N2CCOCC2)s1	none (no result: Candida biofilm)
COc1ccc(C(C(=O)NC(C)(C)C)N(CC2CCCO2)C(=O)CCC(=O)Nc2cc(C)on2)cc1 (stereo not given)	none (no result: Candida biofilm)
CCOc1ccc(NC(=O)C2CCC(N3C(=O)C4CC=CCC4C3=O)CC2)cc1 (stereo not given)	none
Cc1cc(C(F)(F)F)nc(SCC(=O)NC2=NC(=O)C(C)S2)n1 (stereo not given)	none
CCOC(=O)N1CCC(n2c(SCC(=O)c3ccccc3)nc3ccsc3c2=O)CC1	none (no result: Candida biofilm)
CCCCCCCCOC(=O)C1=C(C)Nc2nnnn2C1c1cccs1 (stereo not given)	none
O=C1OC(c2ccccc2)/C(=C(/O)c2ccc(Cl)cc2)C1=O (stereo not given)	NFkB transloc inh 38.0
O=c1[nH]c(CN2CCC(c3nc4ccccc4s3)CC2)nc2sc3c(c12)CCC3	none (no result: HUVEC tox IL1B, IL1B NFkB pot, NFkB transloc inh, EphB4 ephrin blk)
CCN(CC)S(=O)(=O)c1cccc(C(=O)OCC(=O)Nc2ccccc2OC(F)F)c1	NFkB transloc inh 42.8 (no result: Candida biofilm)
CC(=O)Nc1ccccc1NS(=O)(=O)c1ccc(Cl)cc1	NFkB transloc inh 30.2
O=C(CN1CCN(c2ccccn2)CC1)Nc1ccc(F)cc1	none
CCc1ccc(NC(=O)C2CC(=O)N=C(N)S2)cc1 (stereo not given)	none
CCOC(=O)/C(=C/c1c2ccccc2cc2ccccc12)NC(=O)c1ccccc1	HUVEC tox IL1B 91.8 (no result: Candida biofilm)
COc1ccc(OC)c(C2C3=C(CCCC3=O)NC3=C2C(=O)CCC3)c1	none
Cn1c(SCc2ccc(Cl)cc2Cl)nc(C(F)(F)F)cc1=O	IL1B NFkB pot 43.7 (no result: Candida biofilm)
CCCCCOC(=O)Nc1nnc(CCCCC)s1	HUVEC tox IL1B 90
O=c1ccc(Oc2nc(N3CCCCC3)nc(N3CCCCC3)n2)n[nH]1	none
Cc1c(C(=O)O)c(-c2ccccc2)nn1-c1ccccc1	HUVEC tox IL1B 94.8 (no result: Candida biofilm)
CC12CCC(C(=O)N(CSC(=S)N/N=C\c3ccccc3Cl)C1=O)C2(C)C (stereo not given)	HUVEC tox IL1B 95, NFkB transloc inh 100
Cc1cc(SCC(=O)c2ccc3c(c2)OCO3)nc2ccccc12	NFkB transloc inh 57.4
CCCCn1nnnc1NCc1cccc(OC)c1OC	IL1B NFkB pot 113.9
COc1ccc(Cl)cc1NC(=O)CSc1nnc(CN2CCOCC2)n1-c1ccc(Cl)cc1	none
CCCn1c(CN(C)Cc2ccccc2)nc2c1c(=O)n(C)c(=O)n2C	none
Cc1cc(C)n2nc(SCC(=O)N/N=C/c3cccc(Br)c3)nc2n1	IL1B NFkB pot 136.5 (no result: Candida biofilm)
O=c1oc2ccccc2n1CCc1ccccc1	none
CC(C)N(CCc1ccncc1)C(=O)Nc1ccc(Cl)c(Cl)c1	IL1B NFkB pot 43.1
